Measurements published in PubChem BioAssay AID463173 (ICCB-Longwood Screening Facility, Harvard Medical School, 2010).
The campaign covered roughly 52,000 compounds. About 4,300 (8.3%) were called active. No stated cut-off is given here; in the data, active means survival mostly below about 52% (no sharp cut-off); inactive means mostly above about 56%. The list comes from a sample in which actives are over-represented; it also holds similar structures and randomly drawn compounds.

What follows are compounds tested on DeltatarO mutant (assay: S. aureus survival, RN4220 and DeltatarO strains – OD600, teichoic acid synthesis inhibitors, primary screen (AID 463173)). Settings: S. aureus RN4220 wild type/DeltatarO growth, OD600, 18 h, stronger effect = lower value, screened at 18.75 µg/mL (by protocol).

| SMILES | survival |
| --- | --- |
| Cc1cc2oc(=O)cc(C)c2c2occ(-c3ccc(Cl)cc3)c12 | 72% (inactive) |
| O=C(Nc1nnc(S(=O)(=O)N2CCCCCC2)s1)c1cccc(Br)c1 | 9% (active) |
| CCNC(=O)c1nn(-c2ccccc2C)nc1CO | 106% (inactive) |
| Cc1cccc(NC(=O)c2cc3c(=O)n4cccc(C)c4nc3s2)c1C | 65% (inactive) |
| CCS(=O)(=O)N1CCCc2cc(C(=O)Nc3cc([N+](=O)[O-])ccc3C)ccc21 | 42% (active) |
| Cc1ccc(S(=O)(=O)N2CCCc3cc(NS(=O)(=O)c4ccc(F)cc4)ccc32)cc1 | 74% (inactive) |
| CCOC(=O)c1ccc(NC(=O)Cc2ccc(-n3c(CC)nc4cccnc43)cc2)cc1 | 68% (inactive) |
| CC(C)(C)c1ccc(C(=O)Nc2onc3c2CCCC3)cc1 | 56% (inactive) |
| COc1cccc2c1Oc1nc(-c3ccccc3)nc(SCC(=O)Nc3ccccc3)c1C2 | 81% (inactive) |
| CN(C(=O)c1cc2sccc2n1Cc1ccc(F)cc1)C1CCCCC1 | 88% (inactive) |
| Cc1ccccc1-c1noc(CSc2nc3ccccc3[nH]2)n1 | 57% (inactive) |
| Fc1ccc(-c2nc(-c3cccs3)c(-c3cccs3)[nH]2)cc1 | 64% (inactive) |
| COc1ccc(S(=O)(=O)N(CC(=O)NCCc2ccccc2)c2ccc(Cl)cc2)cc1 | 83% (inactive) |
| CCC(Sc1nnc(-c2ccc(F)cc2)c(-c2ccc(F)cc2)n1)C(=O)NC1CCCC1 (configuration not stated) | 75% (inactive) |
| O=C(CSc1c2c(nc3cc(Cl)ccc13)CCCC2)N1CCN(c2ccccc2)CC1 | 33% (active) |
| CCCN1C(=O)CC(C(=O)OC)=C1C | 81% (inactive) |
| COc1cccc(C2c3c(-c4ccccc4O)n[nH]c3C(=O)N2CCc2ccc(OC)c(OC)c2)c1 (configuration not stated) | 8% (active) |
| O=C(NCc1ccc(F)cc1)c1c(O)nc2ccccn2c1=O | 44% (active) |
| CCc1ccc(C2C(C#N)=C(N)Oc3cc(N)ccc32)cc1 (configuration not stated) | 102% (inactive) |
| Cc1ccc(-n2nc(C(=O)N(C)c3ccccc3Cl)c3c4ccccc4n(C)c3c2=O)cc1 | 88% (inactive) |
| Cc1cc(C)cc(NCc2nnc3n2CCCCC3)c1 | 89% (inactive) |
| COc1ccc(CCNc2nc(SCc3cccc(F)c3)nc3ccccc23)cc1OC | 85% (inactive) |
| Cc1cccc(C(=O)Nc2cccc(OCc3cc(=O)n4cccc(C)c4n3)c2)c1 | 92% (inactive) |
| Cc1ccc(C(=O)Nc2nnc(S(=O)(=O)N3CCCCCC3)s2)cc1 | 79% (inactive) |
| COc1ccc(CCNc2nc(-c3ccc(F)cc3)cc(C(F)(F)F)n2)cc1OC | 109% (inactive) |

| SMILES | survival |
| --- | --- |
| CCC1CN(S(=O)(=O)c2cc(-c3cc(C)no3)ccc2C)c2cc(Cl)ccc2O1 (configuration not stated) | 75% (inactive) |
| O=C(CSc1ccccc1)N1CCc2c([nH]c3ccccc23)C1c1ccc(Cl)cc1 (configuration not stated) | 52% (active) |
| Cc1ccc(Cl)cc1N1CCN(CCCNc2ncnc3onc(-c4ccc(F)cc4)c23)CC1 | 80% (inactive) |
| COc1ccccc1C1C=C(c2ccc(Cl)cc2)Nc2nc(-c3ccc(Cl)cc3)nn21 (configuration not stated) | 59% (inactive) |
| COc1cccc(C(=O)Nc2ccc(Cl)c(-c3nc4ccccc4[nH]3)c2)c1 | 68% (inactive) |
| O=S(=O)(NCCc1nnc2ccc(SCc3ccc(C(F)(F)F)cc3)nn12)c1ccccc1 | 67% (inactive) |
| COC(=O)c1ccc(C=Nc2ccc(O)c(-c3nc4ccccc4o3)c2)cc1 | 93% (inactive) |
| Cc1ccc2oc(C(=O)Nc3c(C(=O)Nc4cccc(Cl)c4)oc4ccccc34)cc(=O)c2c1 | 67% (inactive) |
| CCCCN(CC)CCNC(=O)Cn1c(=O)c2cccn2c2cccnc21 | 80% (inactive) |
| CCOC(=O)c1cnc2ccccc2c1NCCc1ccc(OC)c(OC)c1 | 33% (active) |
| COC(=O)c1sccc1S(=O)(=O)N(CC(=O)Nc1cc(C)cc(C)c1)c1ccc(Cl)cc1 | 88% (inactive) |
| Cc1cccc(CNS(=O)(=O)c2ccc(-c3cnc(C4CC4)o3)cc2)c1 | 52% (active) |
| CCS(=O)(=O)c1ncc(Cl)c(C(=O)Nc2ccccc2)n1 | 52% (inactive) |
| CCOC(=O)c1c(NC(=O)COc2ccc(C)cc2C(C)(C)C)sc2c1CCC(C)C2 (configuration not stated) | 55% (inactive) |
| CCC(C)NC(=O)c1cc2cc(S(=O)(=O)N3CCCCC3)ccc2n1C (configuration not stated) | 55% (inactive) |
| Cc1cc(C)cc(NC(=O)CCCn2c3ccccc3c(=O)c3ccccc32)c1 | 42% (active) |
| Cc1ccc(C)c(N2CCN(c3nc4ccc(C)cc4nc3-n3nc(C)cc3C)CC2)c1 | 102% (inactive) |
| Cc1ccc(C)c(CNC(=O)c2ccc3c(c2)nc2n3CCC(C)C2)c1 (configuration not stated) | 91% (inactive) |
| COc1cccc(CNCc2cccn2-c2nnc(N3CCN(c4ccccc4)CC3)s2)c1 | 79% (inactive) |
| Cc1nnc(NC(=O)CSc2nccn2-c2ccc(Cl)cc2)s1 | 104% (inactive) |
| O=C(NC(=O)c1ccccc1)Nc1ccc(-n2nc(C(F)(F)F)cc2C(F)(F)F)cc1 | 173% (inactive) |
| Cc1ccc(-c2cc(C(=O)O)n(Cc3ccccc3)n2)cc1 | 67% (inactive) |
| COc1cc(NC(=O)c2oc3c(c2C)-c2nn(Cc4cccc(Cl)c4)cc2CC3)cc(OC)c1 | 78% (inactive) |
| CCc1nc(Nc2ccc(F)c(Cl)c2)c2c3c(sc2n1)CCCC3 | -4% (active) |
| COc1cccc(C(=O)N2CCN(CCc3ccncc3)CC2)c1 | 87% (inactive) |

| SMILES | survival |
| --- | --- |
| Cc1ccc2c(CC(=O)Nc3nnc(C(C)C)s3)coc2c1C | 101% (inactive) |
| CCCNS(=O)(=O)c1cc(-c2nn3c(C)nnc3c3ccccc23)ccc1C | 61% (inactive) |
| CNS(=O)(=O)c1cn(CC(=O)Nc2ccc(F)cc2F)cc1S(=O)(=O)NC | 0% (active) |
| COCC(=O)Oc1c(Sc2ccc(C)cc2)c(C)nn1C(C)(C)C | 78% (inactive) |
| CCc1ccc2occ(CC(=O)Nc3c(C(=O)c4ccccc4)oc4ccccc34)c2c1 | 95% (inactive) |
| O=C(NCCc1ccccc1)c1ccc2c(c1)CCN2S(=O)(=O)c1ccc(Br)cc1 | 67% (inactive) |
| COc1cc(OC)c(OC)cc1CN1CCc2nc(N3CCN(C)CC3)ncc2C1 | 84% (inactive) |
| CC1CCN(S(=O)(=O)c2nnc(NC(=O)c3cccc(Cl)c3)s2)CC1 | 23% (active) |
| COc1cc(Nc2ncnc3onc(-c4ccc(Cl)cc4)c23)cc(OC)c1 | 94% (inactive) |
| CCOC(=O)C1CCN(c2c(C(=O)c3ccc(C)cc3)cnc3ccc(F)cc23)CC1 | 2% (active) |
| CCOc1ccc(N(C(C)C(=O)NCCSc2ccc(C)cc2)S(C)(=O)=O)cc1 (configuration not stated) | 45% (inactive) |
| CSc1ccc(CCNC(=O)c2cnc3c(C)cccn3c2=O)cc1 | 89% (inactive) |
| CCN(CC)N=Nc1ccc(S(=O)(=O)N2CCSC2C(=O)O)cc1 (configuration not stated) | 103% (inactive) |
| COc1cccc(NC(=O)CSc2nc3ccc(NC(=O)c4ccco4)cc3s2)c1 | 77% (inactive) |
| CCOC(=O)c1ccc2nc(C)cc(Nc3cccc(C(=O)O)c3)c2c1 | 173% (inactive) |
| O=C1CSC(=Nc2cccc(C(=O)O)c2)N1 | 82% (inactive) |
| O=C(Nc1cc(-c2nc3cc(Cl)ccc3o2)ccc1Cl)c1ccco1 | 41% (active) |
| O=C(Nc1ccc2nc(SCCOc3ccccc3Cl)sc2c1)c1cccs1 | 49% (inactive) |
| CCOC(=O)c1ccc(N2C(=O)c3[nH]nc(-c4ccccc4)c3C2c2cccs2)cc1 (configuration not stated) | 123% (inactive) |
| CCCC(=O)N1CCCC(c2nc(-c3ccc(OC)cc3)no2)C1 (configuration not stated) | 82% (inactive) |
| CCCc1ccc(-c2ccc(C(=O)Oc3ccc(Br)cc3)cc2)nc1 | 136% (inactive) |
| Clc1ccccc1CNc1nc2ccccc2c2nc(-c3cccnc3)nn12 | 86% (inactive) |
| CCOC(=O)c1c(-c2ccccc2)oc2ccc(NS(=O)(=O)c3cc(C)c(C)cc3C)cc12 | 63% (inactive) |
| COc1cc(CNCCSc2nnnn2C)ccc1OCc1ccc(Cl)cc1Cl | 30% (active) |
| CCOC(=O)c1sc2cccc(F)c2c1S(=O)(=O)Nc1ccccc1F | 99% (inactive) |

| SMILES | survival |
| --- | --- |
| Cc1ccc(C(=O)Nc2ccc3oc(-c4cccnc4)nc3c2)cc1 | 83% (inactive) |
| CCOC(=O)c1nc(Nc2ccccc2C)c2ccccc2n1 | 49% (inactive) |
| COC(=O)CSc1nc(-c2ccccc2)cc(C(F)(F)F)n1 | 88% (inactive) |
| COc1ccc(C)cc1-n1c(-c2ccc(C)cc2)cc2c1CC(C)(C)CC2=O | 114% (inactive) |
| Cc1nc(N2CCCC2)c2c(C(=O)N3CCN(c4cc(Cl)ccc4C)CC3)c(C)oc2n1 | 102% (inactive) |
| O=S(=O)(CCN1CCOCC1)c1ccc(Oc2ccc(S(=O)(=O)CCN3CCOCC3)cc2)cc1 | 70% (inactive) |
| Cc1ccc(OCCSc2nnc(-c3cccs3)o2)cc1 | 53% (inactive) |
| CC(=O)Nc1ccc(C(=O)NCCN2CCOCC2)cc1 | 96% (inactive) |
| COc1ccc(-c2onc(C)c2C)cc1S(=O)(=O)N1CCc2ccccc21 | 6% (active) |
| CCOC(=O)c1cc(-c2ccccc2)n(CCC(=O)Nc2cc(C)cc(C)c2)c1C | 99% (inactive) |
| Cc1nc2ccccc2n1CC(O)COc1ccc(C(=O)O)cc1 (configuration not stated) | 46% (active) |
| CCN(CC)c1nc(-c2ccccc2Cl)c2cc(Br)ccc2n1 | 55% (inactive) |
| CCOC(=O)c1cnc2c(C)c(Cl)ccc2c1NCCc1ccc(OC)c(OC)c1 | 17% (active) |
| CCCCC(CC)CNC(=O)C1CCC(CNS(=O)(=O)c2cccc3nsnc23)CC1 (configuration not stated) | 65% (inactive) |
| Cc1ccc(-c2nc(S(=O)(=O)c3ccccc3)c(N3CCN(c4ccccc4)CC3)o2)cc1 | 102% (inactive) |
| Cc1ccc2nc(SCc3nc(-c4ccccc4C)no3)[nH]c2c1 | 25% (active) |
| O=C(Nc1ccc(C(F)(F)F)cc1)c1cc(S(=O)(=O)NC2CCCCCC2)ccc1F | 25% (active) |
| CCC(Cn1nnc2ccccc2c1=O)NC(=O)Nc1ccc(C)cc1C (configuration not stated) | 44% (active) |
| Cc1ccccc1OCc1ccc(-c2nc(C#N)c(N3CCC(C(N)=O)CC3)o2)o1 | 38% (active) |
| Cc1ccc(-c2ccc(=O)n(Cc3cc(C)ccc3C)n2)cc1 | 57% (active) |
| CCOc1ccc(NC(=O)CSc2ncc3c(n2)-c2ccccc2N(C)S3(=O)=O)cc1 | 75% (inactive) |
| O=C(NC1CCCCC1)c1ccc2c(c1)sc1nc(-c3ccc(F)cc3)cn12 | 62% (inactive) |
